system: CDKL2; settings: concentration: 1 μM, replicates: in singlicate; n = 1
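Also: KINOMEscan kinase panel screen.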

| SMILES | %Inh [%] |
| --- | --- |
| COc1ccc(Nc2nccc(N3CCC(NC(=O)c4cc5ccccc5s4)C3)n2)cc1 (stereo not drawn) [GSK1379738] | 35 |
| Cc1ccc(-c2nc(Nc3ccncc3)c3ccccc3n2)s1 [GSK189015] | 0 |
| Cn1cncc1C(=O)NC1CCN(c2ccnc(Nc3ccc(F)cc3)n2)C1 (stereo not drawn) [GSK1379717] | 3 |
| COc1ccc(Nc2nccc(N3CCC(NC(=O)C(C)c4ccc(Cl)cc4)C3)n2)cc1 (stereo not drawn) [GSK1379735] | 29 |
| COc1nccc(-c2c(-c3ccc(F)cc3)ncn2CCCN2CCOCC2)n1 [SB-282852] | 36 |
| Cc1ccccc1Cn1ccn2c(=O)cc(N3CCOCC3)nc12 [GSK2269905] | 15 |
| CS(=O)(=O)CCNCc1nc(-c2ccc3ncnc(Nc4ccc5c(cnn5Cc5ccccc5)c4)c3c2)cs1.Cl.Cl [GW569716] | 11 |
| O=C1NC(=O)C(c2ccc(Cl)cc2)=C1Nc1ccc(O)cc1 [SB-340867] | 41 |
| Cc1cccc2c(-c3ccncn3)c(-c3ccc(F)cc3)nn12 [GW515532] | 13 |
| Cn1cncc1-c1cc2c(Nc3ccc(OCc4ccccc4)cc3)ncnc2cn1 [GW281179] | 21 |
| CCn1c(-c2ccccc2)nc2cnccc21 [SB-733416] | 9 |
| Nc1ncnc2occ(-c3ccc4c(c3)CCN4C(=O)Cc3cc(F)ccc3F)c12 [GSK2645446] | 0 |
| c1ccc(-c2ccnc3[nH]ccc23)cc1 [SB-693578] | 12 |
| O=C(Nc1n[nH]c2cc(-c3ccsc3)ccc12)C1CC1 [SB-732932] | 94.7 |
| COc1ccc(Nc2nccc(NCCNC(=O)Nc3cc(C)ccc3C)n2)cc1 [GSK1379899] | 21 |
| Cc1ccc(NC(=O)Nc2ccccc2F)cc1-c1ccc(C(=O)Nc2ccncc2)cc1 [GSK1398477] | 30 |
| Cl.Cl.Cl.N#Cc1ccc(CCNc2nccc(-c3cccc(CN4CCNCC4)c3)n2)cc1 [GSK2137462] | 6 |
| O=C1NC(=O)C(c2ccc(Cl)cc2)=C1Nc1cccc(Cl)c1 [SB-317651] | 20 |

| SMILES | %Inh [%] |
| --- | --- |
| Cc1ccccc1-c1cc(-c2c[nH]nc2-c2ccccn2)ccn1 [GW680061] | 10 |
| Fc1ccc(-c2nc3n(c2-c2ccncc2)CCS3)cc1 [GI98581] | 4 |
| CC(C)c1ccc(O)cc1Nc1ccnc2ccc(C(F)(F)F)cc12 [GW482059] | 5 |
| CC(=O)c1cccc(NC(=O)NC2CCN(c3ccnc(Nc4ccc(F)cc4)n3)C2)c1 (stereo not drawn) [GSK1379710] | 59 |
| Cc1nccc(-c2c(-c3ccc(F)cc3)ncn2CCCN2CCOCC2)n1.Cl [SB-282975] | 20 |
| O=C(Nc1n[nH]c2nc(-c3ccco3)c(Br)cc12)C1CCN(Cc2ccccc2)C1.O=C(O)[C@H](O)[C@@H](O)C(=O)O (stereo not drawn) [SB-742034] | 69 |
| O=c1cc(N2CCOCC2)nc2n(Cc3cccc(Cl)c3Cl)c3ccccc3n12 [GSK2299009] | 14 |
| Cn1cnc2c(N)ncnc21 [SKF-97623] | 48 |
| CNCc1ccc2nc(NC(=O)c3ccc(C(C)(C)C)cc3)cn2c1 | 0 |
| COc1ccc(CSc2nnc(-c3ccc4nccn4c3)o2)cc1C(F)(F)F | 7 |
| O=C(Nc1n[nH]c2nc(-c3cccs3)c(Br)cc12)C1CCCC1 [SB-743341] | 87 |
| Nc1nccc(-c2c(-c3ccc(F)cc3)ncn2C2CCN(Cc3ccccc3)CC2)n1 [SB-219980] | 0 |
| Cc1ccc(NC(=O)Nc2ccc(Cl)c(C(F)(F)F)c2)cc1-c1ccc(C(=O)Nc2ccncc2)cc1 [GSK1398470] | 34 |
| COc1ccc(CSc2nnc(-c3ccc4c(c3)CCO4)o2)cc1 | 0 |
| NS(=O)(=O)c1cccc(N/C=C2\C(=O)Nc3ccc(S(=O)(=O)Cc4c(Cl)cccc4Cl)cc32)c1 [GSK398099] | 37 |
| CNc1nc(-c2ccc3c(N)n[nH]c3c2)cc(N2C[C@@H](C(=O)NC3CCCCC3)OC[C@H]2C)n1 [GSK2375584] | 0 |
| CS(=O)(=O)Cc1ccc(Nc2nccc(-c3c(-c4cccc(NC(=O)C5CCCCC5)c4)nn4ncccc34)n2)cc1 [GSK350559] | 5 |
| COC(=O)c1cccc(NC(=O)NC2CCN(c3ccnc(Nc4ccc(OC)cc4)n3)C2)c1 (stereo not drawn) [GSK1379746] | 77 |

From publication PMC5540273 (PLoS ONE, 2017)
